From PubChem BioAssay (Tox21) come the findings set out here.

The nature of assay [1]: qHTS assay for small molecules that induce genotoxicity in human embryonic kidney cells expressing luciferase-tagged ATAD5 (AID 651632). Note: nearly all actives have a fitted effect of over 15% in size. The procedure, abridged: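 Concentration-response screen for ATAD5 upregulation in HEK293T luciferase reporter cells; 16 hr treatment at 37C, then luminescence after 30 min with Amplite at room temperature.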
Assay [2] in a line: qHTS assay for small molecule agonists of the p53 signaling pathway - cell viability (AID 651633; calls by dose curve; note: nearly all actives have a fitted effect of over 30% in size; note: potency is the fitted concentration of half-maximal effect). The procedure, abridged:
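p53RE-bla cells, seeded at 4,000 per well and rested 5 h at 37 C/5% CO2, received compounds in DMSO for 16 h at 37 C. CellTiter-Glo was then added, and luminescence was read after 30 min at room temperature to gauge cytotoxicity.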

The nature of assay [3]: qHTS assay for small molecules that induce genotoxicity in human embryonic kidney cells expressing luciferase-tagged ATAD5 - cell viability (AID 651634; calls by dose curve; note: nearly all actives have a fitted effect of over 25% in size; note: potency is the fitted concentration of half-maximal effect). The procedure, abridged:
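15.5 hr compound or vehicle exposure of HEK293T cells expressing luciferase-tagged ATAD5 at 37C; live-cell protease activity is read by fluorescence after 30 min of CellTiter-Fluor.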

Assay [4] in a line: qHTS assay for small molecule disruptors of the mitochondrial membrane potential - cell viability (AID 720634; calls by dose curve; note: nearly all actives have a fitted effect of over 20% in size; note: potency is the fitted concentration of half-maximal effect). The procedure, abridged: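 In this qHTS format, HepG2 cells plated overnight were pinned with compound, incubated 1 hr, and assayed for ATP luminescence with CellTiter-Glo after m-MPI dye addition.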
Assay [5] can be described thus: qHTS assay to test for compound auto fluorescence at 590 nm (red) in HepG2 cells (AID 720674). The procedure, abridged: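 Intrinsic compound fluorescence in the red window (Ex/Em 540/590 nm) is measured in attached HepG2 cells exposed for 1 hr, DMSO vehicle as baseline, benchmarked to Rose Bengal sodium.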
A short description of assay [6]: qHTS assay to test for compound auto fluorescence at 535 nm (green) in HepG2 cells (AID 720675).
Assay [7] can be described thus: qHTS assay to test for compound auto fluorescence at 460 nm (blue) in HEK293 cells (AID 720678). The procedure, abridged: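 Blue-channel (Ex/Em 405/460 nm) intensity measured in HEK293 cultures after overnight compound exposure at 37C; signal expressed relative to triamterene. Cells plated 2,000 per well in 10% dialyzed FBS medium and allowed 4-5 hr to attach.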
A short description of assay [8]: qHTS assay to test for compound auto fluorescence at 590 nm (red) in HEK293 cells (AID 720679). The procedure, abridged:
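Red-channel autofluorescence (Ex/Em 540/590 nm; Rose Bengal sodium reference) was measured after overnight 37C, 5% CO2 exposure of attached HEK293 cells, 2,000 per well in medium with 10% dialyzed FBS.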

Assay [9] can be described thus: qHTS assay to test for compound auto fluorescence at 535 nm (green) in HEK293 cells (AID 720680).
The nature of assay [10]: qHTS assay to test for compound auto fluorescence at 460 nm (blue) in HEK293 cell free culture (AID 720681). The procedure, abridged: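 Test compounds were pinned into cell-free culture medium (DMEM with 10% FBS) and fluorescence was read directly at Ex/Em 405/460 nm. Signals were expressed as fluorescence equivalents of triamterene, with DMSO vehicle as control.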
A short description of assay [11]: qHTS assay to test for compound auto fluorescence at 535 nm (green) in HEK293 cell free culture (AID 720682). The procedure, abridged: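 Cell-free medium (DMEM, 10% FBS) receives compound or DMSO by pintool. Plate read directly at Ex 485/Em 535 nm. Signal converted to fluorescein equivalency.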
Assay [12] is described as follows: qHTS assay to test for compound auto fluorescence at 590 nm (red) in HEK293 cell free culture (AID 720683). The procedure, abridged:
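Tox21 10K library compounds were pinned into cell-free DMEM with 10% FBS and fluorescence was read at excitation 540 nm. Activity is expressed as Rose Bengal sodium equivalency.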

Assay [13] in a line: qHTS assay to test for compound auto fluorescence at 590 nm (red) in HepG2 cell free culture (AID 720684). The procedure, abridged: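 Ex 540 / Em 590 nm read of compound in cell-free MEM (10% FBS). Rose Bengal sodium reference.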
Assay [14] can be described thus: qHTS assay to test for compound auto fluorescence at 460 nm (blue) in HepG2 cell free culture (AID 720685). The procedure, abridged: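 Cell-free plates of MEM plus 10% FBS received 23 nL compound or DMSO vehicle; blue-channel (405/460 nm) intensity scored against triamterene as reference fluorophore.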
Assay [15] can be described thus: qHTS assay to test for compound auto fluorescence at 535 nm (green) in HepG2 cell free culture (AID 720686).
Assay [16] in a line: qHTS assay to test for compound auto fluorescence at 460 nm (blue) in HepG2 cells (AID 720687). The procedure, abridged:
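Cells (2,000/well in MEM with 10% FBS) attached overnight at 37 C, then were exposed to compound or DMSO for 1 hr at 37 C, 5% CO2. Fluorescence read at Ex/Em 405/460 nm, expressed as triamterene-equivalent signal.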

For assay [17], the target named is Glucocorticoid receptor (Homo sapiens) (UniProt P04150). The experiment in a line: qHTS assay to identify small molecule antagonists of the glucocorticoid receptor (GR) signaling pathway (AID 720692; active = well fitted inhibition curve with a large enough effect in the signal ratio in the repeat runs, not every such curve was filed as active; inconclusive = weak or mixed curves, or effect the other way; inactive = no such curve, though single readings can be large or run the other way; the % refers to the signal ratio; note: potency is the fitted concentration of half-maximal effect). The procedure, abridged:
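Tox21 10K library screened in concentration-response for blockade of dexamethasone (5 nM final)-induced GRE-bla reporter activity in HeLa cells; 18 h treatment, fluorescence read.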

Assay [18] can be described thus: qHTS assay for small molecule disruptors of the mitochondrial membrane potential (AID 720635). Note: potency is the fitted concentration of half-maximal effect. The procedure, abridged:
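HepG2 cells (2,000/well) attached overnight at 37C, then took compound for 1 hr at 37C, 5% CO2. Mito-MPS dye was added for 30 min; fluorescence was read at 490/535 nm (monomers) and 540/590 nm (aggregates).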

Assay [19] concerns the target Glucocorticoid receptor (Homo sapiens) (UniProt P04150). The experiment in a line: qHTS assay to identify small molecule agonists of the glucocorticoid receptor (GR) signaling pathway (AID 720691; active = well fitted activation curve with a large enough effect in the signal ratio in the repeat runs, not every such curve was filed as active; inconclusive = weak or mixed curves, or effect the other way; inactive = no such curve, though single readings can be large or run the other way; the % refers to the signal ratio). Conditions: GR-bla HeLa, beta-lactamase reporter ratio, 18 h; activation: at 62.4 µM (top of the series). The procedure, abridged:
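Measures GR pathway activation through a GRE-beta-lactamase reporter stably integrated in HeLa cells, with 18 h compound treatment at 37 C and fluorescence detection using a FRET substrate.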

Each structure is given as a SMILES string. “And” between values parts separate entries of the source, which are not always exact repeats. Equal entries are not always repeated. Some structures have more than one record in an assay (separate samples or runs), and their calls can disagree. The source made the active and inactive calls. Unless noted, calls come from the whole dose curve; as a rule, active = well fitted curve in the direction sought with a large enough effect in the repeat runs; inconclusive = weak or mixed curves; inactive = no such curve, though single readings can be large; an effect the other way counts as inactive or inconclusive.
% is set by controls: 0 for no effect and ±100 for the full control effect.

Sequence of Glucocorticoid receptor (Homo sapiens) (P04150 whole entry, looked up): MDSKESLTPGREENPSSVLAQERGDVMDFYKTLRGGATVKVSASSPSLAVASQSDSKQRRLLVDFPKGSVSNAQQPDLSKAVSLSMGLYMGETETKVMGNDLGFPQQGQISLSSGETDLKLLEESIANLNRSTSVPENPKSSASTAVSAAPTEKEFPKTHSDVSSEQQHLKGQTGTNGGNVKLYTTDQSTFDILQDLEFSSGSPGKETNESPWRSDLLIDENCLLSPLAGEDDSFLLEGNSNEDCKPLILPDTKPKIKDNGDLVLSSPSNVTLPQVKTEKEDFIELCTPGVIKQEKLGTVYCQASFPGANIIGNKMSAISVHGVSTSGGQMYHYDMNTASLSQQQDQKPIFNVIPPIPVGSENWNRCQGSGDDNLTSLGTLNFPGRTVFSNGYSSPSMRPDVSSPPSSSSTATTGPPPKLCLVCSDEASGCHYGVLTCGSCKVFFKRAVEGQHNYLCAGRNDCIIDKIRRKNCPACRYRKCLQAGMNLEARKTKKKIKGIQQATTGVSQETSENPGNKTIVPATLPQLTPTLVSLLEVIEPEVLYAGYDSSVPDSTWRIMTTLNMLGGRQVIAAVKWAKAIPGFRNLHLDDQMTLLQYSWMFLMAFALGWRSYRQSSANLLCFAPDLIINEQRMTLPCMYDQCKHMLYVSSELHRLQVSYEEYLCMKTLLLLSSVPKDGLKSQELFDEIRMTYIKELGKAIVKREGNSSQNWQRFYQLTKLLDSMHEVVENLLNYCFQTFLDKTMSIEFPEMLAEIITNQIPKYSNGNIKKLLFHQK

As for `C/C=C/C(=O)Oc1c(CCCCCC(C)C)cc([N+](=O)[O-])cc1[N+](=O)[O-]`, the Potency entry in [1], in assay [5], in assay [6], in assay [7], in assay [8] and in [9] was “inactive” throughout. Also, the Potency result in [10], in assay [11], in assay [12], in assay [13], in assay [14] and in assay [15] was “inactive” each time. In addition, the Potency entry in assay [16] is “inactive”. The Potency was 15.4 µM (active) in [2], 19.3 µM (active) in [3], 3.06 µM (active) in assay [4] and 3.09 µM (active) in assay [17].
As for `COC(=O)CC(C)CCC=C(C)C` (stereo not drawn), the Potency result in [1], in [2], in assay [3], in assay [4], in [18] and in assay [5] was “inactive” in each case. Moreover, the Potency entry in [6], in [7], in [8], in [9], in assay [10] and in assay [11] was “inactive” throughout. The Potency result in [12], in assay [14], in assay [15], in [16], in assay [19] and in assay [17] was “inactive” in each case.
With `CCCCN(CCCC)CCC(O)c1cc2c(Cl)cc(Cl)cc2c2cc(C(F)(F)F)ccc12` (stereo not drawn), the Potency entry in [1], in assay [2], in assay [3], in assay [4] and in [19] was “inactive” in each case. Also, the fluorescence, relative to Rose Bengal in assay [5] is 0.511% [at 18.6 µM] (inactive). Further, the fluorescence, % of fluorescein control was 0.0229% [at 18.6 µM] (inactive) in assay [6] and -0.0465% [at 18.6 µM] (inactive) in [15]. The fluorescence, % of triamterene in assay [7] is -0.234% [at 18.6 µM] (inactive). For the same compound, the fluorescence, % of fluorescent control in [8] is 0.217% [at 18.6 µM] (inactive); in assay [10] it was -0.0401% [at 18.6 µM] (inactive); in assay [12], 0.212% [at 18.6 µM] (inactive); in assay [16] it was 0.0481% [at 18.6 µM] (inactive). In [9], the fluorescence, % of fluorescein was -0.0754% [at 18.6 µM] (inactive). Besides, the activity change in assay [11] was -0.0209% [at 18.6 µM, stronger effect = higher value] (inactive). Further, the fluorescence, % of Rose Bengal in assay [13] is 0.0098% [at 18.6 µM] (inactive).
Take `CCCCCCCOC(=O)c1ccc(O)cc1`: the Potency entry in assay [1], in [3], in [5], in assay [6], in [7] and in [8] was “inactive” in each case. Also, the Potency entry in [9], in assay [10], in assay [11], in assay [13], in [15] and in assay [16] was “inactive” each time. In addition, the Potency entry in assay [2] was “inactive and 61.1 µM (active)”; in assay [4] it was 27.3 µM (active); in assay [18], 8.64 µM (active) and 8.63 µM (active).
As for `O=C(Nc1ccc(Cl)c(Cl)c1)c1cc(Cl)cc(Cl)c1O`, the Potency result in assay [1], in assay [5], in assay [6], in assay [7], in assay [8] and in assay [9] was “inactive” each time. Moreover, the Potency result in assay [10], in assay [11], in [12], in [13], in assay [15] and in assay [16] was “inactive” in each case. The Potency in assay [2] is 0.273 µM (active); in [3], 4.86 µM (active); in assay [4] it was 1.37 µM (active); in assay [18], 137 nM (active). For the same compound, the activation in assay [19] was 11.6% [inconclusive] (active).
Regarding `Cc1cn[nH]c1`, the Potency entry in assay [1], in assay [2], in [3], in assay [4], in [18] and in [5] was “inactive” throughout. The Potency entry in assay [6], in assay [7], in assay [8], in assay [10], in assay [11] and in assay [12] was “inactive” throughout. Moreover, the Potency result in assay [13], in [14], in assay [15], in assay [16], in [19] and in [17] was “inactive” each time.
On to `Cc1cccc(Br)c1`, for which the Potency entry in [1], in [2], in assay [3], in assay [4], in [18] and in assay [5] was “inactive” each time. In addition, the Potency result in assay [6], in [7], in assay [8], in assay [9], in assay [10] and in [11] was “inactive” each time. The Potency result in assay [13], in assay [14], in assay [15], in assay [16] and in [17] was “inactive” throughout.
